AI-2 QS mod: Vibrio harveyi AI-2 quorum sensing modulation | Vibrio harveyi JMH597 AI-2 luminescence/OD600 ratio, 9 h; stronger effect = lower value; strain lacks LuxN and CqsS sensors; 0 = neutral-control median | activity change, % at 7.5 µM | 300,000 compounds, 0.4% hits | AID 2094; in the data active means activity change below about -75%, passing the limit was not always enough;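 further: luminescence divided by OD600 gain over 9 h not by final OD600 alone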
SMARCA2 act: increases SMARCA2 function in MMTV reporter cells; MG213 cells, MMTV-luciferase reporter, dexamethasone, overnight; activation, % at 9.1 µM; 370,000 compounds, 1% hits; AID 652017; in the data active means activation above about 7.8%
HSF1 inhib: HSF1 inhibition; NIH3T3-HGL HSE-luciferase, MG132-induced, luminescence 8 h; stronger effect = lower value; activity change, negative = inhibition, % at 7.5 µM (by protocol); 300,000 compounds, 0.77% hits; AID 2098;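 active means more than half of replicate wells show activity change below -50%, luminescence cut by over half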;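 further: luciferase reports HSF-1 transcriptional activity via heat shock element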
GAA850 FXN act: activators of GAA850 frataxin (FXN) promoter. AID 540364. 360,000 compounds, 0.56% hits. HEK293 lucGAA850 FXN promoter luciferase reporter, 24 h; percent of 10 µM SAHA response. activation, % at 6 µM;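 active means activation above the average of all compounds screened plus 3 SD, cutoff fixed separately per campaign, cut at about 7.5% in these data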
PG9 Ab binder: small molecules binding HIV-1 gp120 antibody PG9; AID 624416; inhibition, % at 6.7 µM; TR-FRET gp120-PG9 antibody binding; 360,000 compounds, 0.43% hits; in the data active means inhibition above about 8.5%
HSP90 refold inh: HSP90 refolding inhibition in rabbit reticulocyte lysate. luciferase refolding luminescence, 3 h. inhibition, % at 5.6 µM. 290,000 compounds, 0.91% hits;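 active means inhibition above the screen-wide mean plus 3 SD, computed separately per campaign, cut at about 16% in these data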;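 further: inhibitors lower the luminescence because luciferase stays unfolded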
SMARCA2 act conf: confirmation of SMARCA2 (BRM) function activators; 3,500 compounds, 30% hits; activation, % at 9.1 µM; MG213 cells, MMTV-luciferase with dexamethasone, luminescence, overnight; MG213 cells expressing E1A, Rb sequestered; DMSO wells 0%, reference activator 100%; AID 652260; shares compounds with SMARCA2 act;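 active means activation above its plate's cutoff, the mean activation of tested wells plus 3 SD, cut at about 7.9% in these data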
VP16 Luc act: counter-screen for SMARCA2 activators: GAL4-VP16 luciferase reporter activation; shares compounds with SMARCA2 act; HEK293 GAL4-VP16 pG5luc reporter, luciferase luminescence; scaled: DMSO wells 0%, SAHA wells 100%; activation, % at 9.1 µM; 3,500 compounds, 41% hits;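 active means activation above the solvent-only control well mean plus 3 SD, averaged across control plates, cut at about 5.2% in these data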
Of the large screens only hits and unclear results are named; the others gave an inactive call (follow-up assays come after a bar, where shown). Most compounds without a hit are left out; they make up all but 3.4% or so of the library.

CCCOc1cccc(C2/C(=C(\O)c3ccc4c(c3)OCCO4)C(=O)C(=O)N2CCCn2ccnc2)c1 (configuration not stated)	none
COc1ccc(OC)c(S(=O)(=O)Nc2c(F)cccc2F)c1	SMARCA2 act 10.0 | SMARCA2 act conf inactive | VP16 Luc act inactive
Cc1ccc(CSc2nnc(-c3ccc4c(c3)OCO4)o2)cc1	none
C=CCSc1nc2c(sc3nc(C)cc(C)c32)c(=O)[nH]1	none
COc1ccc(S(=O)(=O)N2CCOCC2)cc1NC(=O)CCNC(=O)c1ccc(Cl)cc1	SMARCA2 act 8.1 (no result: AI-2 QS mod, HSF1 inhib, HSP90 refold inh) | SMARCA2 act conf inactive | VP16 Luc act inactive
CCNC(=O)NC(=O)C(C)Sc1nc2cc(C(=O)OC)ccc2c(=O)n1-c1ccccc1 (configuration not stated)	SMARCA2 act 9.4 | SMARCA2 act conf inactive | VP16 Luc act inactive
Cc1noc(C)c1CSCC(=O)Nc1cc(S(=O)(=O)N2CCCCC2)ccc1OC(C)C	none (no result: HSP90 refold inh)
C[C@@H](NC(=O)[C@@H]1CCCN1C(=O)[C@@H]1CCCN1C(=O)c1cccc(Cl)c1)c1ccccc1	none (no result: AI-2 QS mod, HSF1 inhib, GAA850 FXN act, HSP90 refold inh)
Cc1ccc2c(Cl)cc(Cl)c(O)c2n1	SMARCA2 act 10 (no result: AI-2 QS mod, HSF1 inhib, HSP90 refold inh) | SMARCA2 act conf inactive | VP16 Luc act 11
N#C/C(=N\Nc1ccc(F)cc1)C(=N)N1CCCCCC1	SMARCA2 act 12 | SMARCA2 act conf 15 | VP16 Luc act 19
O=C(N/N=C/c1ccccc1C(F)(F)F)c1ccc(O)cc1	SMARCA2 act 8.3 | SMARCA2 act conf inactive | VP16 Luc act 9.4
CC(C)N1CCCCC(NC(=O)c2ccc(Br)cc2)C1=O (configuration not stated)	none (no result: AI-2 QS mod, HSF1 inhib, GAA850 FXN act, PG9 Ab binder, HSP90 refold inh)
Cc1cc(OCC(=O)OCC(=O)NC2CCCC2)ccc1Cl	SMARCA2 act 11 (no result: AI-2 QS mod, HSF1 inhib, HSP90 refold inh) | SMARCA2 act conf inactive | VP16 Luc act inactive
CCCOc1ccc(/C=N/Nc2cccc([N+](=O)[O-])c2)c(O)c1	none
COc1ccc(OC)c(S(=O)(=O)NCC2CCN(C(=O)C(=O)c3cc4ccccc4o3)CC2)c1	none (no result: AI-2 QS mod, HSF1 inhib, GAA850 FXN act, HSP90 refold inh)
CCCOc1nccc2c1n(C)c(=O)n2C	none (no result: AI-2 QS mod, HSF1 inhib, GAA850 FXN act, PG9 Ab binder, HSP90 refold inh)
Cn1cnc([N+](=O)[O-])c1S(=O)(=O)Oc1ccccc1	SMARCA2 act 20 (no result: AI-2 QS mod, HSF1 inhib, HSP90 refold inh) | SMARCA2 act conf inactive | VP16 Luc act 6.3
COc1cccc(C(=O)COC(=O)c2cccs2)c1	SMARCA2 act 9.1 | SMARCA2 act conf 12 | VP16 Luc act inactive
COc1ccc2c(c1OC)C(=O)N1c3cccc(Cl)c3C(=O)OC21 (configuration not stated)	none
COc1cc(N)c(Cl)cc1C(=O)OCC(=O)N1c2ccccc2NC(=O)C1(C)C	SMARCA2 act 9.1 (no result: AI-2 QS mod, HSF1 inhib, HSP90 refold inh) | SMARCA2 act conf inactive | VP16 Luc act inactive
Cn1c(NC(=O)c2ccccc2)nc(Cc2ccccc2)c1Cc1ccccc1	none (no result: AI-2 QS mod, HSF1 inhib, GAA850 FXN act, PG9 Ab binder, HSP90 refold inh)
O=C(/C=C/Nc1cccc(C(F)(F)F)c1)c1ccco1	SMARCA2 act 8.7 | SMARCA2 act conf 9.2 | VP16 Luc act 8.5
CN(CC(=O)Nc1ccccc1Cl)C(=O)COC(=O)c1nc(Cl)c(Cl)c(Cl)c1Cl	SMARCA2 act 22 | SMARCA2 act conf 8.2 | VP16 Luc act inactive
COc1ccc(/C=N/N=C2/NC(=O)C(c3ccccc3)(c3ccccc3)S2)cc1	SMARCA2 act 8.3 | SMARCA2 act conf inactive | VP16 Luc act inactive
